PubChem BioAssay (EPA / NIEHS)
The source made the active and inactive calls. How the source made its calls: active means hit-call score of the fitted dose curve at least 0.9, where 1 is the maximum; inactive means score below 0.9.

What was measured:
Conditions in all cases: mRNA level, 48 h; actives raise or lower the signal
[1] = read-out: Tumor necrosis factor receptor superfamily member 6 (Homo sapiens) (UniProt P25445); assay: LTEA_HepaRG_FAS: Life Technologies and Expression Analysis (LTEA) Assay for Fas cell surface death receptor (FAS) using HepaRG (AID 2283447)
How it was run: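 FAS transcript level was measured by TaqMan qRT-PCR against three housekeeping genes after 48 h chemical exposure. Cells were HepaRG, 0.5% DMSO vehicle, with a top concentration of 100 uM and half-log dilutions over eight points, in duplicate.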

[2] = read-out: Fatty acid synthase (Homo sapiens) (UniProt P49327); assay: LTEA_HepaRG_FASN: Life Technologies and Expression Analysis (LTEA) Assay for Fatty Acid Synthase (FASN) using HepaRG (AID 2283448)
How it was run: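 Transcript-level assay: HepaRG liver cells are treated for 48 h across an eight-point range topping at 100 uM, and FASN mRNA, normalized to three housekeeping genes, is compared with DMSO controls in both directions.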

[3] = read-out: Cyclin Dependent Kinase Inhibitor 1A (CDKN1A), CDKN1A (gene 1026); assay: LTEA_HepaRG_CDKN1A: Life Technologies and Expression Analysis (LTEA) Assay for Cyclin Dependent Kinase Inhibitor 1A (CDKN1A) using HepaRG (AID 2283450)
How it was run: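 Read-out is CDKN1A mRNA by TaqMan qRT-PCR, normalized to three housekeeping genes and fitted in both directions against the DMSO baseline. Human HepaRG cells were treated 48 h with test chemicals up to 100 uM in half-log steps, 0.5% DMSO.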

[4] = read-out: Cyclin D1 (CCND1), CCND1 (gene 595); assay: LTEA_HepaRG_CCND1: Life Technologies and Expression Analysis (LTEA) Assay for Cyclin D1 (CCND1) using HepaRG (AID 2283451)
How it was run: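 HepaRG plated 48 h, medium switched to serum-free induction medium, chemicals added in duplicate (top 100 uM, half-log steps, 0.5% DMSO) for 48 h, cells lysed, RNA measured by TaqMan qRT-PCR.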

[5] = read-out: catalase (CAT), CAT (gene 847); assay: LTEA_HepaRG_CAT: Life Technologies and Expression Analysis (LTEA) Assay for catalase (CAT) using HepaRG (AID 2283452)
How it was run: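 Expression of CAT was quantified by TaqMan qRT-PCR with ACTB/GAPDH/POLR2A normalization after 48 h chemical exposure of HepaRG. Eight-point half-log series, top 100 uM, in 0.5% DMSO; gain or loss fitted against vehicle.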

[6] = read-out: flavin-containing dimethylaniline monooxygenases 3 (FMO3), FMO3 (gene 2328); assay: LTEA_HepaRG_FMO3: Life Technologies and Expression Analysis (LTEA) Assay for flavin-containing dimethylaniline monooxygenases 3 (FMO3) using HepaRG (AID 2283453)
How it was run: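 HepaRG, 48 h exposure, 8-pt half-log series from 100 uM, 0.5% DMSO vehicle, duplicates; FMO3 transcript by Fluidigm TaqMan qRT-PCR, housekeeping-normalized; gain/loss fit vs DMSO.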

[7] = read-out: Cytochrome P450 (CYP1A1), CYP1A1 (gene 1543); assay: LTEA_HepaRG_CYP1A1: Life Technologies and Expression Analysis (LTEA) Assay for Cytochrome P450 (CYP1A1) using HepaRG (AID 2283454)
How it was run: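 HepaRG, 48 h post-plating switched to serum-free induction medium; 8-pt conc-response (top 100 uM, half-log, 0.5% DMSO), duplicates, 48 h. Lysis in RLT, TaqMan qRT-PCR for CYP1A1; gain or loss vs DMSO.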

[8] = read-out: CFLAR gene, CFLAR (gene 8837); assay: LTEA_HepaRG_CFLAR: Life Technologies and Expression Analysis (LTEA) Assay for CFLAR gene using HepaRG (AID 2283455)
How it was run: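 HepaRG, 48 h exposure, 8-pt conc-response (100 uM top, half-log), 0.5% DMSO vehicle, duplicates. CFLAR expression by qRT-PCR; ACTB/GAPDH/POLR2A normalization; gain or loss fit vs DMSO baseline.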

[9] = read-out: Forkhead box O1 (FOXO1), FOXO1 (gene 2308); assay: LTEA_HepaRG_FOXO1: Life Technologies and Expression Analysis (LTEA) Assay for Forkhead box O1 (FOXO1) using HepaRG (AID 2283456)
How it was run: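 Readout is FOXO1 transcript level by multiplexed qRT-PCR against three housekeeping genes, curve-fitted in both directions relative to 0.5% DMSO vehicle. Human HepaRG cultures received chemicals for 48 h, up to 100 uM in half-log steps.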

[10] = read-out: Forkhead box O3 (FOXO3), FOXO3 (gene 2309); assay: LTEA_HepaRG_FOXO3: Life Technologies and Expression Analysis (LTEA) Assay for Forkhead box O3 (FOXO3) using HepaRG (AID 2283459)
How it was run: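 HepaRG, 48 h post-dose; 8 conc., half-log from 100 uM, 0.5% DMSO, duplicates; serum-free induction medium. Readout: FOXO3 mRNA, TaqMan qRT-PCR, housekeeping-normalized. Bidirectional curve fit vs DMSO baseline.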

[11] = read-out: ABC Transporter (ABCB1), ABCB1 (gene 5243); assay: LTEA_HepaRG_ABCB1: Life Technologies and Expression Analysis (LTEA) Assay for ABC Transporter (ABCB1) using HepaRG (AID 2283460)
How it was run: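 Expression of ABCB1 was quantified by qRT-PCR against three housekeeping genes after human HepaRG cultures received test chemicals for 48 hours. Concentrations spanned eight half-log steps topping at 100 uM in 0.5% DMSO; gain or loss of signal was fitted relative to vehicle.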

[12] = read-out: growth arrest and DNA damage 45 (GADD45B), GADD45B (gene 4616); assay: LTEA_HepaRG_GADD45B: Life Technologies and Expression Analysis (LTEA) Assay for growth arrest and DNA damage 45 (GADD45B) using HepaRG (AID 2283461)
How it was run: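 HepaRG, ~100,000 cells/well, 48 h plating; serum-free induction medium; cpd 100 uM top, half-log x8, 0.5% DMSO, duplicate, 48 h; lysis in RLT, RNA isolation, qRT-PCR; norm ACTB/GAPDH/POLR2A; bidirectional fit vs DMSO.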

[13] = read-out: ABC Transporter (ABCC3), ABCC3 (gene 8714); assay: LTEA_HepaRG_ABCC3: Life Technologies and Expression Analysis (LTEA) Assay for ABC Transporter (ABCC3) using HepaRG (AID 2283462)
How it was run: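 Human HepaRG, 48 h dosing, 8-pt half-log series from 100 uM, 0.5% DMSO vehicle, duplicates. ABCC3 mRNA by TaqMan qRT-PCR, housekeeping-normalized; bidirectional curve fit vs DMSO.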

[14] = read-out: ABC Transporter (ABCB11), ABCB11 (gene 8647); assay: LTEA_HepaRG_ABCB11: Life Technologies and Expression Analysis (LTEA) Assay for ABC Transporter (ABCB11) using HepaRG (AID 2283463)
How it was run: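 ABCB11 transcript levels are read by Fluidigm TaqMan qRT-PCR after 48 h chemical treatment of human HepaRG cells. Concentrations span 100 uM downward in half-log steps with 0.5% DMSO; gain or loss is fitted against DMSO controls.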

[15] = read-out: ABC Transporter (ABCC2), ABCC2 (gene 1244); assay: LTEA_HepaRG_ABCC2: Life Technologies and Expression Analysis (LTEA) Assay for ABC Transporter (ABCC2) using HepaRG (AID 2283464)
How it was run: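 HepaRG, 48 h post-plating; serum-free induction medium; cpd 8-pt, 100 uM top, half-log, 0.5% DMSO, duplicate, 48 h. Readout: ABCC2 mRNA by qRT-PCR, norm. ACTB/GAPDH/POLR2A. Bidirectional fit vs DMSO baseline.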

[16] = read-out: Broad substrate specificity ATP-binding cassette transporter ABCG2 (Homo sapiens) (UniProt Q9UNQ0); assay: LTEA_HepaRG_ABCG2: Life Technologies and Expression Analysis (LTEA) Assay for ABC Transporter (ABCG2) using HepaRG (AID 2283465)
How it was run: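 Read-out is ABCG2 mRNA induction or loss quantified by qRT-PCR after 48 h chemical treatment of human HepaRG cells, normalized to three housekeeping genes. Concentrations reached 100 uM top in half-log steps; fitting was bidirectional against 0.5% DMSO.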

[17] = read-out: ATP-citrate lyase (ACLY), ACLY (gene 47); assay: LTEA_HepaRG_ACLY: Life Technologies and Expression Analysis (LTEA) Assay for ATP-citrate lyase (ACLY) using HepaRG (AID 2283466)
How it was run: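 HepaRG, 48 h exposure, 8-pt half-log dilutions (top 100 uM), 0.5% DMSO. Readout: ACLY mRNA, TaqMan qRT-PCR, housekeeping-normalized (ACTB/GAPDH/POLR2A). Bidirectional curve fit vs DMSO.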

[18] = read-out: Cyclin D2 (CCND2), CCND2 (gene 894); assay: LTEA_HepaRG_CCND2: Life Technologies and Expression Analysis (LTEA) Assay for Cyclin D2 (CCND2) using HepaRG (AID 2283449)
How it was run: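 Read-out is CCND2 mRNA level measured by qRT-PCR in human HepaRG liver cells and normalised to three housekeeping genes. Chemicals were applied for 48 h at up to 100 uM, with gain or loss fitted relative to 0.5% DMSO.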

[19] = read-out: growth arrest and DNA damage 45 (GADD45A), GADD45A (gene 1647); assay: LTEA_HepaRG_GADD45A: Life Technologies and Expression Analysis (LTEA) Assay for growth arrest and DNA damage 45 (GADD45A) using HepaRG (AID 2283458)
How it was run: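 Human HepaRG liver cells are treated in duplicate for 48 h with chemicals in 0.5% DMSO, highest concentration 100 uM. Expression is read by qRT-PCR and analyzed in both directions against vehicle.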

Measured: AC50

Fatty acid synthase (Homo sapiens), sequence (P49327 whole entry, looked up): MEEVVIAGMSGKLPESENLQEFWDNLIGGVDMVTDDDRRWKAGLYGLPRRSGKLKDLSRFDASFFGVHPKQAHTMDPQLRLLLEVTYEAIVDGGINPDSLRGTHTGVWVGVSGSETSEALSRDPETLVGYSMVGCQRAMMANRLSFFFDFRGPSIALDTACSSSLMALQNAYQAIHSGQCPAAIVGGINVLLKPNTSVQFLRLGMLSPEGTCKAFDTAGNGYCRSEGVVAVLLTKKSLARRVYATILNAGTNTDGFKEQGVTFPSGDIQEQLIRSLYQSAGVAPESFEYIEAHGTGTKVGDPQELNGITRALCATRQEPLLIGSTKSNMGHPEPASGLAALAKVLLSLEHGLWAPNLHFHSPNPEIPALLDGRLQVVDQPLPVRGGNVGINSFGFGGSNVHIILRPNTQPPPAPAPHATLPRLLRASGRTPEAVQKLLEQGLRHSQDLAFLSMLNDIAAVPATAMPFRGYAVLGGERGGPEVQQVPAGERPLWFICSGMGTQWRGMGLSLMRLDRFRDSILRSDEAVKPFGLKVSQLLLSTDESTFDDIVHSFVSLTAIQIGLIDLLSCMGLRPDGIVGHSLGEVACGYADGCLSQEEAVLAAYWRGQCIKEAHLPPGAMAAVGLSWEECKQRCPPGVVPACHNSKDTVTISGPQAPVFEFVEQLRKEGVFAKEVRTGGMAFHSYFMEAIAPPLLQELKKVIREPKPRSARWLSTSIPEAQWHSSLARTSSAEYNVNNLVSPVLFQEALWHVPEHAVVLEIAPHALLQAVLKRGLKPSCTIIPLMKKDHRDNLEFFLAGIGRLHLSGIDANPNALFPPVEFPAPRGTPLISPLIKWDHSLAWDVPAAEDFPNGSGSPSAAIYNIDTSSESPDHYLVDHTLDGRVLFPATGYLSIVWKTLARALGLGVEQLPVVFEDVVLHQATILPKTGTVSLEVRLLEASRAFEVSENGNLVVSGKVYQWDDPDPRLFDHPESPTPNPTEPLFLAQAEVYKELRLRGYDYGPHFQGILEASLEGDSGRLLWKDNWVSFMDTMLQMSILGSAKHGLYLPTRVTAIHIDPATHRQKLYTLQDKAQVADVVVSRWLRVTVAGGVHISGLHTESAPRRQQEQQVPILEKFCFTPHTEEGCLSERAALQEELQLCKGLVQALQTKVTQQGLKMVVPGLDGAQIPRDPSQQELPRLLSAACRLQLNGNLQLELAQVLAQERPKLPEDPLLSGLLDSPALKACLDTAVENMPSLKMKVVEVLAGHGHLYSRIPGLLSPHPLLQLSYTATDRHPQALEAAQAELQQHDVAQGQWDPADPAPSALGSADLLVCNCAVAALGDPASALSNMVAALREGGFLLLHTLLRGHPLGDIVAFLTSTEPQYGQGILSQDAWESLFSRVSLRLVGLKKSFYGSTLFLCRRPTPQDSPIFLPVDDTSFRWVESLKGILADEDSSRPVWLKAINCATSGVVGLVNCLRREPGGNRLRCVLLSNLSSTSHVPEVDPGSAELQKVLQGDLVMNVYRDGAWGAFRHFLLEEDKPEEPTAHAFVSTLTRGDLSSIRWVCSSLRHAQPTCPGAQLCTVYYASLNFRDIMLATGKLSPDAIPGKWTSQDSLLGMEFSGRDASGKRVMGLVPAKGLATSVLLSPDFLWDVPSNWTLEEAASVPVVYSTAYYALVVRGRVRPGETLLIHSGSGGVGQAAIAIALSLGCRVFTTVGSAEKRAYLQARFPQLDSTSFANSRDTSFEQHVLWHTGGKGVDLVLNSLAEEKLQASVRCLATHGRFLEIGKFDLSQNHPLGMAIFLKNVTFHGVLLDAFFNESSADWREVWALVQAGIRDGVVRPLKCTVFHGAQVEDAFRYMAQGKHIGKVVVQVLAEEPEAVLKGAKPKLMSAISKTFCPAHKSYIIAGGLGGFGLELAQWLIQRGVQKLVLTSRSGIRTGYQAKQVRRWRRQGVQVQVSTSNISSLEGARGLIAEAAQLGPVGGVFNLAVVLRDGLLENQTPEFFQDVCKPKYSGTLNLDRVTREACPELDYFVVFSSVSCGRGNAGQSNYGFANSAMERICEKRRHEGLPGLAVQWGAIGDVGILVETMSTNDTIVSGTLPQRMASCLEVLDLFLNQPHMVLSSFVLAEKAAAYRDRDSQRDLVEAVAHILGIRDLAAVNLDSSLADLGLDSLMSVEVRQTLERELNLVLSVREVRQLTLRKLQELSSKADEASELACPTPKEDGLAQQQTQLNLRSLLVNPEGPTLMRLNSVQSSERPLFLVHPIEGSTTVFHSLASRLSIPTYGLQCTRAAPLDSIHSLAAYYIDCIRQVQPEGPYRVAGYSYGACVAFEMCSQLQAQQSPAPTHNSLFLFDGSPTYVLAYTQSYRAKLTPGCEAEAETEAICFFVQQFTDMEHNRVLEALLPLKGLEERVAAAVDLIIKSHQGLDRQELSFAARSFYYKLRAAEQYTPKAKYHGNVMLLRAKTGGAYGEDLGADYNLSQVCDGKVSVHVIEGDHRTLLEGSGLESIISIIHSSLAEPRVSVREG
Broad substrate specificity ATP-binding cassette transporter ABCG2 (Homo sapiens), sequence (Q9UNQ0 whole entry, looked up): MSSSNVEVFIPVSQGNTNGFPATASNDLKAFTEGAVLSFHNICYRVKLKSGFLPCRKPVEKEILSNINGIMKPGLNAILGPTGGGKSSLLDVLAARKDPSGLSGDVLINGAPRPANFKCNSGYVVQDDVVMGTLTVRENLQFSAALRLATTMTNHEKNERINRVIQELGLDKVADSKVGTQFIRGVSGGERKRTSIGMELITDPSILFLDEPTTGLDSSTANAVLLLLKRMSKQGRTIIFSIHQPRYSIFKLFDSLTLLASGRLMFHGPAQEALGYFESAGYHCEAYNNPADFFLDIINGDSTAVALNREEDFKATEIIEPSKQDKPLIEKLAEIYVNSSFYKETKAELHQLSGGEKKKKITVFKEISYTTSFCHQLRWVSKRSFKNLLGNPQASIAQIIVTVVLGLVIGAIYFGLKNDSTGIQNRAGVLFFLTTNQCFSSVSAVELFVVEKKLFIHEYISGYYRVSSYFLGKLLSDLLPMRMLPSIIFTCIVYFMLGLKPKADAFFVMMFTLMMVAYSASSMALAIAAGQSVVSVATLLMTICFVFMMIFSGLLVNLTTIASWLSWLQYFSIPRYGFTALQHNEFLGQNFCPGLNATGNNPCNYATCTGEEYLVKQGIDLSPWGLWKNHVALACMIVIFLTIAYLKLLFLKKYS

CCCCCCC(=O)OCC
inactive: [1] | [2] | [3] | [4] | [5] | [6] | [8] | [9] | [10] | [11] | [12] | [13] | [14] | [15] | [16] | [17]
active: [7] 33.1 µM

O=C(N[C@@H](Cc1ccccc1)[C@@H](O)C(=O)N1C[C@@H](O)[C@@H](O)C1)c1cc2cc(Cl)ccc2[nH]1
active: [3] 63.1 µM | [7] 50 µM | [11] 9.92 µM | [16] 50 µM | [17] 50 µM
inactive: [1] | [2] | [18] | [5] | [8] | [9] | [19] | [10] | [12] | [14] | [15]

Oc1ccc2c(c1)OC[C@@H](N1CCC(O)(c3ccc(F)cc3)CC1)[C@H]2O
inactive: [1] | [2] | [3] | [4] | [5] | [6] | [7] | [8] | [9] | [19] | [10] | [11] | [12] | [13] | [14] | [15] | [16] | [17]

O=c1c(O)c(-c2ccc(O)c(O)c2)oc2cc(O)cc(O)c12
inactive: [1] | [2] | [3] | [4] | [5] | [8] | [9] | [19] | [10] | [12] | [13] | [15] | [16] | [17]
active: [7] 0.634 µM | [14] 76.7 µM

CC(=O)Oc1ccccc1C(=O)O
inactive: [1] | [2] | [18] | [3] | [5] | [8] | [9] | [10] | [11] | [12] | [13] | [14] | [15] | [16] | [17]
active: [7] 50 µM

NCC1(Cc2noc(=O)[nH]2)CCCCC1
active: [7] 73.3 µM
inactive: [1] | [2] | [3] | [4] | [5] | [6] | [8] | [9] | [19] | [10] | [11] | [12] | [13] | [14] | [15] | [16] | [17]
